We go through 3 compounds from PubChem BioAssay (NCI).

The panel holds about 83,000 compounds, 20% with a hit somewhere; the sample as a whole holds those more often.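 Interpretation: 100, growth as untreated; towards 0, rising growth inhibition; 0, no net growth; 0 to -100, cell death. Compounds scoring below 10 were considered active.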 Unmarked numbers belong to inactive results. The source made the active and inactive calls.

The subject of this test is HL-60(TB) leukemia. Nature of the test: NCI-60 one-dose screen, 48 h (100 = growth as untreated, 0 = no growth, -100 = all killed). The note with it: 10 µM unless noted.
In the case of `CC(C)C(C)C(N)C(=O)O` (stereo not drawn), the growth is 97.9%.

Turning to `Cc1ccc(-c2nc3nc(-c4ccccc4)nc(N4CCN(S(=O)(=O)c5ccccc5)CC4)c3o2)cc1`, the growth was 107%.

Regarding `CC(=C(c1ccc(OCCN2CCCCC2)cc1)c1ccc(OCCN2CCCCC2)cc1)c1ccc(Cl)cc1`, the growth was -62% (active).
